Assay outcomes as filed in PubChem.
ELG1 DNA repair – ELG1-dependent DNA repair inhibition; HEK293T ELG1-luciferase reporter, luminescence, 16 h; DNA damage induced by 5-fluorouridine; Potency, µM (doses to about 46.1 µM), hits mostly inhibitors; 330,000 compounds, 2.3% hits; AID 504467; note: nearly all actives have a fitted effect of over 55% in size
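Luminescence from the luciferase reporter, measured 30 min after ONE-Glo reagent at room temperature, was the read-out. Beforehand, 2,000 cells per well were exposed for 16 hr at 37 °C to 5-fluorouridine together with compound or vehicle.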
Rab9 promoter act – Rab9 promoter activation; 320,000 compounds, 2.8% hits; Huh7 Rab9 promoter-luciferase reporter, luminescence, 24 h; Potency, µM (doses to about 9.22 µM), usual class: activators; note: nearly all actives have a fitted effect of over 60% in size
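Measured in stably transfected Huh7 cells bearing a Rab9 promoter–luciferase construct: 24 h compound treatment at 37 °C, followed by luminescence detection.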
ELG1 genotox – inducers of genotoxicity in HEK293T ELG1-luciferase cells; 330,000 compounds, 1.3% hits; HEK293T ELG1-luciferase reporter, luminescence, 16 h; Potency, µM (titrated, usually from 46 µM), hits mostly activators; note: nearly all actives have a fitted effect of over 60% in size
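Genotoxic stress is detected as increased luminescence from luciferase-tagged ELG1 in HEK293T cells, measured with ONE-Glo after a 16 hr treatment at 37 °C.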
NPC1 promoter act – activators of NPC1 promoter; 320,000 compounds, 2.4% hits; Potency, µM (top dose mostly 9.22 µM), usual class: activators; Huh7 NPC1 promoter luciferase reporter, 24 h; note: nearly all actives have a fitted effect of over 60% in size
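Huh7 reporter cells (NPC1 promoter driving luciferase) are dosed with compound for 24 h at 37 °C, 5% CO2; luciferase detection reagent is then added and luminescence measured after 10 min at ambient temperature.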
FLuc modulator – counter-screen for miR-21 project: firefly luciferase inhibitors or activators; purified FLuc, Km substrates, luminescence inhibition; Potency, µM (top dose mostly 57.5 µM), most hits filed as inhibitors; 360,000 compounds, 6.9% hits; AID 588342; P08659; note: nearly all actives have a fitted effect of over 55% in size
Target sequence (P08659 whole entry, looked up): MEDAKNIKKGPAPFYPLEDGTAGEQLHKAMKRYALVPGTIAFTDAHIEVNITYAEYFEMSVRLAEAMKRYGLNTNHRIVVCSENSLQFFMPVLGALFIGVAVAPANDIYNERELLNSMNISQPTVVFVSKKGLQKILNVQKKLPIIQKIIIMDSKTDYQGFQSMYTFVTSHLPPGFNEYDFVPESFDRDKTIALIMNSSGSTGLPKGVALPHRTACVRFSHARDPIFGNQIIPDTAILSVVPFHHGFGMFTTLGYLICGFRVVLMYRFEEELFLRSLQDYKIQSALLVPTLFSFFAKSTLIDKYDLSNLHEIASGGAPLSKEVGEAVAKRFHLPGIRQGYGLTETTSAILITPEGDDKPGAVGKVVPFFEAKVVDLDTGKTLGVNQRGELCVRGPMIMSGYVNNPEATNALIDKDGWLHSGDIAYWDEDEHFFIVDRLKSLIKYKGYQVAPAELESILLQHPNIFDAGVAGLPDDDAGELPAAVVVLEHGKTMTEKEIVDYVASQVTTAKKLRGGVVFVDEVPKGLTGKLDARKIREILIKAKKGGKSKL
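Purified P. pyralis luciferase (10nM final) with 10uM D-luciferin and 10uM ATP (Km levels) in 50mM Tris acetate pH 7.5, 10mM Mg acetate, 0.01% Tween-20, 0.05% BSA; qHTS 6-point titration, ~60 µM downward; luminescence read.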
SMN2 splice enh – enhancers of SMN2 splice variant expression; AID 1458; HEK293 SMN2-luciferase splicing reporter, luminescence, 30-36 h; Potency, µM (highest dose often 46.1 µM), most hits filed as activators; 210,000 compounds, 2.8% hits; note: nearly all actives have a fitted effect of over 55% in size
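HEK293 cells carry an SMN2 […]–luciferase reporter in which exon 7 inclusion puts luciferase in frame. Cells were plated 10-12 h before compound addition, then incubated 30-36 h at 37C. ONE-Glo luminescence was read; sodium butyrate at 4.5 mM final served as control.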
Numbers stand for hits; [ ] = another dose, or the depositor's remark. Shown are actives, neighbours in structure and some others; about 9.4% of the full set was active somewhere. Calls come from the whole dose curve; as a rule, active = well fitted curve in the direction sought with a large enough effect; inconclusive = small, poorly fitted or top-dose-only effect, or another doubt; inactive = no such curve, though single readings can be large; an effect the other way counts as inactive or inconclusive.

What do the screens show for `Cc1ccc(C(=O)CSc2nnc(N)s2)c(C)c1`?
ELG1 DNA repair: inconclusive; Rab9 promoter act: 2.51µM; ELG1 genotox: 14.6µM; NPC1 promoter act: 3.16µM; FLuc modulator: 16.9µM; SMN2 splice enh: 15.8µM

Results for Cc1ccc(C(=O)Nc2nc(=O)[nH]s2)cc1 ?
ELG1 DNA repair: inactive; Rab9 promoter act: inactive; ELG1 genotox: inactive; NPC1 promoter act: inactive; FLuc modulator: 24µM; SMN2 splice enh: inactive

Results for Cc1ccc(-c2cc(-c3ccccc3)no2)c(O)c1 ?
ELG1 DNA repair: inconclusive; Rab9 promoter act: 2µM; ELG1 genotox: 0.366µM; NPC1 promoter act: 3.16µM; FLuc modulator: 0.169µM

What do the screens show for `O=C(Nc1cccc(F)c1)N1CCCC2(CCNCC2)C1`?
SMN2 splice enh: inactive

What do the screens show for `C[C@H]1Cc2c(COc3ccccc3)nc3c(c2CO1)CN(C(=O)c1cccnc1)CC3`?
SMN2 splice enh: inactive[9.22 µM]

What do the screens show for `O=C(NCc1cccnc1)c1c[nH]c2cc3c(cc2c1=O)OCCO3`?
ELG1 DNA repair: inactive; Rab9 promoter act: inactive; ELG1 genotox: inconclusive; NPC1 promoter act: inactive; FLuc modulator: 6.01µM; SMN2 splice enh: inactive

Results for Nc1ccc(C(=O)Nc2nccs2)cc1 ?
ELG1 DNA repair: inconclusive; Rab9 promoter act: 4µM; ELG1 genotox: inconclusive; NPC1 promoter act: inconclusive; FLuc modulator: inconclusive; SMN2 splice enh: 13µM

What do the screens show for `Cc1ccccc1NC(=O)Cc1nc(-c2c[nH]c(C(=O)N3CCCC3)c2)cs1`?
ELG1 DNA repair: 16.4µM; Rab9 promoter act: inactive; ELG1 genotox: inactive; NPC1 promoter act: inactive; FLuc modulator: inactive

Results for CC(C)(C)c1ccc(C(=O)NCC(=O)OCC(=O)N2CCCC2)cc1 ?
ELG1 DNA repair: inactive; Rab9 promoter act: inactive; ELG1 genotox: inactive; NPC1 promoter act: inactive; FLuc modulator: 15µM

What do the screens show for `COc1ccc2cc(CN(Cc3ccco3)C(=S)NCC3CCCO3)c(=O)[nH]c2c1` (centres undefined)?
ELG1 DNA repair: 23.1µM; Rab9 promoter act: inactive; ELG1 genotox: inactive; NPC1 promoter act: inactive; FLuc modulator: inactive; SMN2 splice enh: inactive

Results for COc1ccc(C(=O)C2CCN(C(=S)NCCc3ccc(OC)c(OC)c3)CC2)cc1 ?
ELG1 DNA repair: 20.6µM; Rab9 promoter act: inactive; ELG1 genotox: inactive; NPC1 promoter act: inactive; FLuc modulator: 19µM

What do the screens show for `O=C(c1ccccc1)c1c[nH]c2cc3c(cc2c1=O)OCO3`?
ELG1 DNA repair: inactive; Rab9 promoter act: inactive; ELG1 genotox: inactive; NPC1 promoter act: inactive; FLuc modulator: inactive; SMN2 splice enh: inactive

Results for COc1ccc(CCNC(=O)CCCn2nc(C)c3sc4ccccc4c3c2=O)cc1OC ?
FLuc modulator: 13.5µM

How did Cc1ccccc1C(=O)Nc1c(C)nc(Nc2ccccc2)nc1Nc1ccccc1 do in these assays?
FLuc modulator: inactive; SMN2 splice enh: inactive

What do the screens show for `COc1ccc(-c2cn(-c3ccc(C)cc3)c(S(=O)(=O)CC(=O)Nc3ccccc3)n2)cc1`?
FLuc modulator: inconclusive; SMN2 splice enh: 13µM

Results for Cc1noc(C)c1-c1ccc2ncnc(N(C)Cc3ccco3)c2c1 ?
SMN2 splice enh: 3.5µM

Results for Cc1ccccc1Cn1c(SCc2ccc(C(=O)NC3CCCCC3)cc2)nc2ccncc21 ?
FLuc modulator: inconclusive; SMN2 splice enh: inactive

What do the screens show for `CCOC(=O)c1cc2c(C)n(-c3ccc(OCC)cc3)c(C)c2ccc1=O`?
ELG1 DNA repair: inactive; Rab9 promoter act: inactive; ELG1 genotox: inactive; NPC1 promoter act: inactive; FLuc modulator: 17µM; SMN2 splice enh: inactive

Results for Cc1ccc(O)c(-c2cc(-c3ccc(F)cc3)no2)c1 ?
ELG1 DNA repair: inconclusive; Rab9 promoter act: inactive; ELG1 genotox: 2.06µM; NPC1 promoter act: inactive; FLuc modulator: 0.953µM

What do the screens show for `CC(=O)N(CCc1ccccc1)Cc1cc2ccc(C)c(C)c2[nH]c1=O`?
ELG1 DNA repair: inconclusive; Rab9 promoter act: inactive; ELG1 genotox: inactive; NPC1 promoter act: inactive; FLuc modulator: inactive

Results for O=C(CSc1nnc(NC(=O)c2ccco2)s1)Nc1ccccc1 ?
ELG1 DNA repair: inconclusive; Rab9 promoter act: inactive; ELG1 genotox: inactive; NPC1 promoter act: inactive; FLuc modulator: 21µM; SMN2 splice enh: inconclusive

How did O=C(c1cccn1-c1nnc(N2CCCCC2)s1)N1CCN(c2ccccc2)CC1 do in these assays?
FLuc modulator: inactive

How did CC(Nc1ccc(-c2nc(-c3cccnc3)no2)cc1[N+](=O)[O-])c1ccccc1 (centres undefined) do in these assays?
FLuc modulator: inactive

Results for O=C(Cc1c(O)c2ccccc2[nH]c1=O)NC1CCCCCC1 ?
ELG1 DNA repair: inactive; Rab9 promoter act: inactive; ELG1 genotox: inactive; NPC1 promoter act: inactive; FLuc modulator: inactive; SMN2 splice enh: inactive

What do the screens show for `CC(C)C(=O)Nc1cccc(NC(=O)c2cccc(F)c2)c1`?
ELG1 DNA repair: inactive; Rab9 promoter act: inactive; ELG1 genotox: inactive; NPC1 promoter act: inactive; FLuc modulator: inactive; SMN2 splice enh: inactive

How did Cc1ccc(NC(=O)COc2ccc(Br)cc2CO)cc1 do in these assays?
ELG1 DNA repair: inconclusive; Rab9 promoter act: inactive; ELG1 genotox: inactive; NPC1 promoter act: inactive; FLuc modulator: 13.5µM; SMN2 splice enh: inactive

What do the screens show for `CCOC(=O)Nc1ccc2c(COC(=O)c3ccccc3O)cc(=O)oc2c1`?
ELG1 DNA repair: inactive; Rab9 promoter act: inactive; ELG1 genotox: inconclusive; NPC1 promoter act: inconclusive; FLuc modulator: inconclusive

What do the screens show for `Cc1c(Cl)cccc1NC(=O)C(=O)NCCc1csc(-c2ccc(C(F)(F)F)cc2)n1`?
FLuc modulator: inactive

Results for O=C(COc1ccccc1)Nc1ccc2c(c1)nc1n2CCOC1 ?
ELG1 DNA repair: inconclusive; Rab9 promoter act: inconclusive; ELG1 genotox: inconclusive; NPC1 promoter act: inconclusive; FLuc modulator: inconclusive; SMN2 splice enh: inactive

How did Cc1ccc(Cn2c(SCc3ccc(C(=O)N4CCCCC4)cc3)nc3ccncc32)cc1 do in these assays?
FLuc modulator: inconclusive; SMN2 splice enh: inactive

What do the screens show for `COc1ccc(-c2nc3sc(CCNC(=O)c4cc(Cl)ccc4OC)c(C)n3n2)cc1`?
FLuc modulator: 7.6µM

Results for O=C(/C=C\c1ccccc1[N+](=O)[O-])Nc1ccccc1 ?
ELG1 DNA repair: inconclusive; Rab9 promoter act: 2µM; ELG1 genotox: inconclusive; NPC1 promoter act: inconclusive; FLuc modulator: 10.7µM; SMN2 splice enh: 17.8µM

What do the screens show for `Cc1cccc(CSc2cn(CC(=O)N3CCOCC3)c3ccccc23)c1`?
ELG1 DNA repair: inconclusive; Rab9 promoter act: inconclusive; ELG1 genotox: inconclusive; NPC1 promoter act: inconclusive; FLuc modulator: 15.1µM; SMN2 splice enh: inconclusive
